TRHR PAM: TRH receptor (human) allosteric enhancement; TRHR cells, fluo-8 calcium fluorescence, EC20 TRH enhancement; enhancement, % at 2 µM; P34981; 360,000 compounds, 0.66% hits; AID 493056; in the data active = enhancement above about 30%; note: 0% is about no effect
Target sequence (P34981 whole entry, looked up): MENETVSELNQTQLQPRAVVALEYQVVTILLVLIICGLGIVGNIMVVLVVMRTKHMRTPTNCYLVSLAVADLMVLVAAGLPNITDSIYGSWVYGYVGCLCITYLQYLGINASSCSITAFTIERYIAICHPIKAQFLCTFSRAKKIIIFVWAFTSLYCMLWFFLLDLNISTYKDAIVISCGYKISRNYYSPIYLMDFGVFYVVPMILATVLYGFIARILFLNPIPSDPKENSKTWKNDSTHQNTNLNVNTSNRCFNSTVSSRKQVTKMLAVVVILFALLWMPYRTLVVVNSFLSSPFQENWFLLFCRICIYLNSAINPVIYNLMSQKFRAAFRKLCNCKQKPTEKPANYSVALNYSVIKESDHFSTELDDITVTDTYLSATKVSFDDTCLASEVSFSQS
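TRHR-expressing cells loaded with fluo-8 calcium dye were read kinetically (ex 480/em 530) during compound addition, then stimulated with an EC20 of TRH (10 nM final). Enhancement of the Gq-mediated intracellular calcium response was scored.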
TRPML1 ag: human mucolipin-1 channel agonism; 410,000 compounds, 0.12% hits; activation, % (no concentration beside the values); AID 624414; TRPML1-expressing cells, Ca2+ dye fluorescence, FDSS; in the data active = activation above about 50%; inconclusive = mostly about 30% to 49%; note: 0% is about no effect
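Cells: TRPML1-DL, 1X Tet inducer, ~16 h at 37 degrees C/5% CO2. Dye: ABD Ca8 no-wash + quencher, 45-90 min RT. Read: 10 s baseline, compound add, 110 s agonist phase; 54-4 EC80 (4uM final), 110 s antagonist phase.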
TRPML1 blocker: inhibitors of human TRPML1 channel. Q9GZU1. AID 624415. 390,000 compounds, 0.02% hits. activity change, negative = inhibition, % (test concentration not listed). TRPML1-inducible cells, Ca2+ dye fluorescence, FDSS; stronger effect = lower value; inhibition of EC80 agonist-evoked calcium signal; in the data active = activity change below about -50%; inconclusive = between about -30% and that limit;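 note: stimulus is agonist 54-4 at its EC80 concentration; % is set by controls: 0 for no effect and ±100 for the full control effect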
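Calcium fluorescence in TRPML1-DL cells induced overnight with Tet: a 110 s read after compound pin addition, then a 110 s antagonist read after challenge with 54-4 at 4 uM final (EC80).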
TRHR agonist: TRH receptor (human) agonism | TRHR cells, calcium flux fluo-8, FDSS agonist mode | activation, % at 2 µM | 360,000 compounds, 0.18% hits | AID 493084; in the data active = activation above about 30%; note: 0% is about no effect
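Read-out: compound-evoked intracellular calcium rise in TRHR cells, fluo-8 dye, kinetic FDSS fluorescence at 1 s/cycle following a 10-cycle baseline. Cells cultured overnight before dye loading (30 min–1.5 h, RT).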
Glioma ERSR ind: inducers of ER stress response in human glioma cells | 420,000 compounds, 0.02% hits | Potency, µM, for inactives: at the highest dose activation, usual class: activators | U87-MG GRP78 promoter luciferase reporter, 16 h | AID 602332; active = well fitted activation curve with a large enough effect; inconclusive = small, poorly fitted or top-dose-only effect; inactive = no such curve, though single readings can be large or run the other way; note: potency is the fitted concentration of half-maximal effect; series mostly up to about 76 µM; % of control where 0% means no effect; nearly all actives have a fitted effect of over 35% in size
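Stably transfected U87-MG human glioma cells carrying a GRP78-based luminescent sensor were seeded at 1000 cells/well, pin-dosed with compounds and incubated 16 h. Luciferase reagent was then added, and end-point luminescence was read after 10 min at room temperature.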
* marks the source's active call; other numbers are inactive results; ? = inconclusive; nt = no result given; ! = repeats disagree. Only some compounds are listed: those with a hit (about 0.8% of all), similar ones and a draw of the others.

SMILES	TRHR PAM	TRPML1 ag	TRPML1 blocker	TRHR agonist	Glioma ERSR ind
O=C(Nc1cc(N2CCOCC2)ncn1)c1ccccc1	12.6	-0.3	32.9	0.8	35.5µM*
COc1ccc2oc(=O)cc(CN3CCN(c4ccccc4OC)CC3)c2c1	-1.9	-0.4	-7.1	-1.8	-1.2%
COC(=O)CNC(=O)C1CCN(c2nc(C)cc(C)n2)CC1	-4.6	-0.4	11.9	0.3	-4.1%
O=c1/c(=C/c2ccc(O)c([N+](=O)[O-])c2)sc2nc3ccccc3n12	-0.5	-0.2	-9.8	0.4	1.7%
CC1CCN(c2nc(-c3cccnc3)nc3scc(-c4ccccc4)c23)CC1	40.6*	-0.7	-13.3	-0.4	-1.7%
CC(=O)c1ccc(NC(=O)c2nc(-c3ccc(Cl)cc3)n3c2CCCCC3)cc1	-19.1	-0.5	-9.4	0.3	-3.2%
COc1ccccc1Cn1c(-c2ccccc2OC)nc2ccccc21	37.3*	2.2	6.1	-0.5	-5.6%
O=C(NCc1ccncc1)c1cnn(-c2nccc(-c3cc4ccccc4o3)n2)c1C1CC1	nt	nt	nt	nt	-4.5%
CC(NC(=O)C1CCOCC1)c1nnc2n1CCN(Cc1ccc3cccnc3c1)CC2 (configuration not stated)	nt	nt	nt	nt	-3.3%
Cc1cc(NC(=O)c2ccc(-c3ccccc3F)o2)no1	36.5*	-0.1	4.8	0.2	7.5%
Cc1ccc(N2C(=O)C(F)(F)C2c2ccccc2)cc1 (configuration not stated)	-5.5	62.9*	-19.7	1.1	2.0%
Cc1cccc(Cn2cnc3c(cnn3C(C)(C)C)c2=O)c1	nt	1.4	8.0	nt	-3.9%
CCn1c(C)nc2cc(NS(=O)(=O)c3ccccc3)cc(C(=O)N3C[C@@H](C)O[C@@H](C)C3)c21	nt	nt	nt	nt	-0.2%
CCC(=O)Nc1ccc(C(=O)Nc2ccc(Br)cc2F)cc1	40.5*	-0.2	-27.9	1.6	3.9%
COC(=O)c1ccc(-c2cccc3c2OC(CNC(=O)c2ccc4c(c2)OCCO4)C3)nc1 (configuration not stated)	nt	nt	nt	nt	-2.6%
CC1C(=O)CCC1(C(=O)O)c1ccccc1 (configuration not stated)	32.9*	-0.3	-0.9	1.2	-6.4%
CO[C@H]1[C@H](NC(=O)c2cccs2)c2ccccc2C12CCN(Cc1cccn1-c1ccccn1)CC2	nt	nt	nt	nt	-3.1%
NC(=NCc1ccccc1)c1cccc([N+](=O)[O-])c1	5.0	0.7	10.1	1.6	-0.7%
CCN1CCCC1CNC(=O)Cn1nc(C)n2c(cc3cc(F)ccc32)c1=O (configuration not stated)	35.4*	-0.4	3.6	0.8	-5.9%
CCOC(=O)c1c(NC(=O)C2COc3ccccc3O2)sc2c1CCN(Cc1ccccc1)C2 (configuration not stated)	-0.7	1.8	34.6	4.5	1.9%
CCCN1CCc2c(sc(NC(=O)c3ccc(S(=O)(=O)N(C)c4ccccc4)cc3)c2C(N)=O)C1	10.1	26.7	3.1	62.7*	-1.5%
O=C1c2cccc3c(O)ccc(c23)C(=O)N1c1ccc(Cl)cc1	12.4	103.7*	-8.2	-0.5	-10.5%
COCc1c(C(=O)N/N=C/c2ccc(C)o2)nnn1-c1nonc1N	-1.4	-0.7	8.9	-0.3	-4.4%
Cc1ccc(C)n1C1CCS(=O)(=O)C1 (configuration not stated)	-2.4	-0.4	-7.3	0.1	-8.1%
COc1ccc(C(=O)/C=C/c2ccc(N(C)C)cc2)c(OC)c1	8.3	128.4*	-20.4	127.0*	4.0%
SMILES	TRHR PAM	TRPML1 ag	TRPML1 blocker	TRHR agonist	Glioma ERSR ind
Cc1ccc(-n2nc(C(=O)N(C)c3ccccc3Cl)c3c4ccccc4n(C)c3c2=O)cc1	8.3	1.3	-25.0	55.8*	nt
O=C(CN(c1ccccn1)S(=O)(=O)c1ccccc1)Nc1ccccc1	39.4*	0.0	-0.4	0.7	-2.3%
Cc1cc(C(=O)NCc2nc(-c3cccc(NC(=O)c4ccccc4)c3)oc2C)nc(C)n1	nt	nt	nt	nt	-1.8%
CC(C)(C)n1ncc2c(=O)n(Cc3ccc(C(F)(F)F)cc3)cnc21	nt	2.2	10.1	nt	-8.3%
CN(C)C(=O)N1CCC(C(=O)NCc2ccccc2)CC1	34.4*	0.4	-3.1	-0.1	-4.3%
COc1ccc(C(=O)NCc2c(C)oc(C)c2C(=O)O)cc1	38.6*	0.6	14.2	0.7	4.0%
Cc1ccccc1NS(=O)(=O)c1ccc2[nH]c(=O)[nH]c2c1	30.4*	1.3	-3.5	0.3	-2.4%
COc1cc(=O)n2c(c1C(=O)NC(C)c1ccco1)CCN(Cc1cc(C)ccc1C)CC2 (configuration not stated)	nt	nt	nt	nt	-3.3%
N#CC(C#N)=C1C=C2C=C(N3CCCCCC3)CCC2CC1 (configuration not stated)	-14.6	100.0*	-16.1	204.6*	-2.5%
CCOc1ccccc1NS(=O)(=O)c1ccc2[nH]c(=O)[nH]c2c1	-9.5	-0.3	-8.1	0.4	2.1%
COc1ccc(CN2CCOc3ccc(CN4CCN(CCO)CC4)cc3C2)c2ccccc12	nt	nt	nt	nt	-4.4%
Cc1ccc(C)n1-c1ccc(C(=O)NCc2ccncc2)cc1	30.8*	0.2	-6.0	2.0	-2.1%
CCc1ccc(NC(=O)c2sc3nc(C)cc(C)c3c2NC(=O)c2ccccc2)cc1	2.7	0.7	6.8	-3.9	-1.2%
Cc1cnc(-n2ncc(C(=O)NCc3cccnc3)c2C)nc1-c1ccc(F)cc1	nt	nt	nt	nt	-5.5%
O=C(NCCCn1ccnc1)c1cccc(S(=O)(=O)Nc2ccc(Br)cc2)c1	35.8*	-0.1	-5.0	-0.3	-7.1%
O=C(COc1ccc(Br)cc1)N1CCCCCC1	-0.8	2.2	5.4	-0.5	2.7%
N=c1oc2cc(O)ccc2cc1C(=O)Nc1nc2ccccc2s1	2.1	4.4	34.3	2.7	2.5%
CCc1sc(C(=O)NCCCn2ccnc2)cc1Br	30.7*	0.6	15.1	-1.6	-4.8%
O=C1C(NS(=O)(=O)c2ccc(Br)cc2)=C(N2CCCCC2)C(=O)c2ccccc21	-3.3	76.4*	-19.5	-0.6	-3.8%
CCOc1ccc(CCNC(=O)CS(=O)(=O)Cc2nc(-c3ccc(OC)cc3)oc2C)cc1	40.1*!	0.3	6.2	-0.3	-4.7%
O=C(N1CCc2cc([S+](=O)([O-])N3CCN([S+](=O)([O-])c4c(F)cccc4F)CC3)ccc2C1)C(F)(F)F	1.4	nt	nt	1.3	nt
CCOC(=O)C1CCN(Cc2oc(CO)cc(=O)c2O)CC1	30.4*	2.1	18.5	-0.1	0.9%
O=C(O)/C=C/c1ccc2noc(-c3ccccc3)c2c1	32.3*	-0.6	-1.9	0.6	2.4%
Cc1cccnc1NC(=O)CNC(=O)COc1ccccc1	33.1*	-0.1	-4.2	0.0	-0.7%
